Results reported in ChEMBL document CHEMBL1961873, “Compounds: GSK PKIS; Assays: Nanosyn kinase panel” (2012).

Columns and labels:
[1] = biological target: Serine/threonine-protein kinase MARK2 (Homo sapiens) (UniProt Q7KZI7); details: at 1 µM
[2] = biological target: PAS domain-containing serine/threonine-protein kinase (Homo sapiens) (UniProt Q96RG2); details: at 0.1 µM
[3] = biological target: PAS domain-containing serine/threonine-protein kinase (Homo sapiens) (UniProt Q96RG2); details: at 1 µM
[4] = biological target: Phosphorylase b kinase gamma catalytic chain, skeletal muscle/heart isoform (Homo sapiens) (UniProt Q16816); details: at 0.1 µM
[5] = biological target: Phosphorylase b kinase gamma catalytic chain, skeletal muscle/heart isoform (Homo sapiens) (UniProt Q16816); details: at 1 µM
[6] = biological target: T1, Phosphorylase b kinase gamma catalytic chain, liver/testis isoform (Homo sapiens) (UniProt P15735); details: at 0.1 µM
T1 sequence (whole entry): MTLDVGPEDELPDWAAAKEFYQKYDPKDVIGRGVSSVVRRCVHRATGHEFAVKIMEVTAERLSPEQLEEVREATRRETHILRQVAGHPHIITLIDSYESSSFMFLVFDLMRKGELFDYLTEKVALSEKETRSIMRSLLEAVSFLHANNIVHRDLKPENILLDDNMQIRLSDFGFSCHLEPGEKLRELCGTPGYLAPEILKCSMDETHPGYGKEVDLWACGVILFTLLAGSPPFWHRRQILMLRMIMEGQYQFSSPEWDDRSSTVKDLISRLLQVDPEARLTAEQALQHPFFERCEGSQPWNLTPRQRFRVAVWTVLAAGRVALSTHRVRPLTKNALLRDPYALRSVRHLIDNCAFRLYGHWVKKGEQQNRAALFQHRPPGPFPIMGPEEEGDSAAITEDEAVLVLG

[7] = biological target: T1, Phosphorylase b kinase gamma catalytic chain, liver/testis isoform (Homo sapiens); details: at 1 µM
[8] = biological target: Serine/threonine-protein kinase pim-1 (Homo sapiens) (UniProt P11309); details: at 0.1 µM
[9] = biological target: Serine/threonine-protein kinase pim-1 (Homo sapiens) (UniProt P11309); details: at 1 µM
[10] = biological target: Serine/threonine-protein kinase pim-2 (Homo sapiens) (UniProt Q9P1W9); details: at 0.1 µM
[11] = biological target: Serine/threonine-protein kinase pim-2 (Homo sapiens) (UniProt Q9P1W9); details: at 1 µM
[12] = biological target: Serine/threonine-protein kinase pim-3 (Homo sapiens) (UniProt Q86V86); details: at 0.1 µM
[13] = biological target: Serine/threonine-protein kinase pim-3 (Homo sapiens) (UniProt Q86V86); details: at 1 µM
[14] = biological target: T2, MAP kinase-activated protein kinase 5 (Homo sapiens) (UniProt Q8IW41); details: at 0.1 µM
T2 sequence (whole entry): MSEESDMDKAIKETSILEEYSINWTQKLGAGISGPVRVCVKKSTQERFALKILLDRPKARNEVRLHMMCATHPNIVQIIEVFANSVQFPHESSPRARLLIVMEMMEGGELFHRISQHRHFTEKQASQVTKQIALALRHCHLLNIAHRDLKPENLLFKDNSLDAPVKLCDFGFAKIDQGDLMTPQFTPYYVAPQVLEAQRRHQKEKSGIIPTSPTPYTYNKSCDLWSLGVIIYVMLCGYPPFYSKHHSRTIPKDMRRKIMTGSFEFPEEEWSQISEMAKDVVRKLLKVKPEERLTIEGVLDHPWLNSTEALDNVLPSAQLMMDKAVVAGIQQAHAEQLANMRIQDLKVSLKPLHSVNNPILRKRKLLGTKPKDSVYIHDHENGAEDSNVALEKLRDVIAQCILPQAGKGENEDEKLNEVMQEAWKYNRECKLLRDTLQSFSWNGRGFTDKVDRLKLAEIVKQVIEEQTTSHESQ

[15] = biological target: T2, MAP kinase-activated protein kinase 5 (Homo sapiens); details: at 1 µM
[16] = biological target: Serine/threonine-protein kinase SIK1 (Homo sapiens) (UniProt P57059); details: at 0.1 µM
[17] = biological target: Serine/threonine-protein kinase SIK1 (Homo sapiens) (UniProt P57059); details: at 1 µM
[18] = biological target: Serine/threonine-protein kinase SIK2 (Homo sapiens) (UniProt Q9H0K1); details: at 0.1 µM
[19] = biological target: Serine/threonine-protein kinase SIK2 (Homo sapiens) (UniProt Q9H0K1); details: at 1 µM
[20] = biological target: T3, Serine/threonine-protein kinase TBK1 (Homo sapiens) (UniProt Q9UHD2); details: at 0.1 µM;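 note: values are the mean TBK1 inhibition, taken from the GSK PKIS screening data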
T3 sequence (whole entry): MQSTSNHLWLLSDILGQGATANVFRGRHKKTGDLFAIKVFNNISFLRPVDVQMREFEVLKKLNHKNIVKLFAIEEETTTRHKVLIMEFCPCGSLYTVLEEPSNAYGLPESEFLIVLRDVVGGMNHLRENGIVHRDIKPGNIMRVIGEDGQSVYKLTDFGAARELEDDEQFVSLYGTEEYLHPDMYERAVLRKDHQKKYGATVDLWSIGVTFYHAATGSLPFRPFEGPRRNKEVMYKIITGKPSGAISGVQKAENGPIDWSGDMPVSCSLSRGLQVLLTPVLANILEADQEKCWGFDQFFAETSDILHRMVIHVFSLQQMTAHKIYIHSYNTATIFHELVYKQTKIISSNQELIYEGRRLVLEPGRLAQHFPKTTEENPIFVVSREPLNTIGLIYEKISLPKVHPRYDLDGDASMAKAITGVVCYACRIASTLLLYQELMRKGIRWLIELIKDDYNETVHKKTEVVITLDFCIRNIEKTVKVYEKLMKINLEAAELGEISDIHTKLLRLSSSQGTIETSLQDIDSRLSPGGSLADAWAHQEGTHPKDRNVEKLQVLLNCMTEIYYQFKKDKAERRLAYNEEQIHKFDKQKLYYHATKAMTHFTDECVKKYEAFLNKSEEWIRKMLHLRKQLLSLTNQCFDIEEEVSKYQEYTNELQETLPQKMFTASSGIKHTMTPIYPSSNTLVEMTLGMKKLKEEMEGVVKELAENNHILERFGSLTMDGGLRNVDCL

Sequence of Serine/threonine-protein kinase pim-2 (Homo sapiens) (Q9P1W9 whole entry, looked up): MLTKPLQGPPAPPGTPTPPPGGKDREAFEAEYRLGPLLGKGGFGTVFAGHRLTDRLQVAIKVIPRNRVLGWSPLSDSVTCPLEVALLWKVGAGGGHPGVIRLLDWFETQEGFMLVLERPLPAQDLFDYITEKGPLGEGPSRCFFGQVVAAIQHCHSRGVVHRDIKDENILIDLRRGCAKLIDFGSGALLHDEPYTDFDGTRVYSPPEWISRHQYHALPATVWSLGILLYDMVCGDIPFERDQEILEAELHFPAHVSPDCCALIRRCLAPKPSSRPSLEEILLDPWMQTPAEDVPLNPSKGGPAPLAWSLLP
Sequence of Serine/threonine-protein kinase SIK2 (Homo sapiens) (Q9H0K1 whole entry, looked up): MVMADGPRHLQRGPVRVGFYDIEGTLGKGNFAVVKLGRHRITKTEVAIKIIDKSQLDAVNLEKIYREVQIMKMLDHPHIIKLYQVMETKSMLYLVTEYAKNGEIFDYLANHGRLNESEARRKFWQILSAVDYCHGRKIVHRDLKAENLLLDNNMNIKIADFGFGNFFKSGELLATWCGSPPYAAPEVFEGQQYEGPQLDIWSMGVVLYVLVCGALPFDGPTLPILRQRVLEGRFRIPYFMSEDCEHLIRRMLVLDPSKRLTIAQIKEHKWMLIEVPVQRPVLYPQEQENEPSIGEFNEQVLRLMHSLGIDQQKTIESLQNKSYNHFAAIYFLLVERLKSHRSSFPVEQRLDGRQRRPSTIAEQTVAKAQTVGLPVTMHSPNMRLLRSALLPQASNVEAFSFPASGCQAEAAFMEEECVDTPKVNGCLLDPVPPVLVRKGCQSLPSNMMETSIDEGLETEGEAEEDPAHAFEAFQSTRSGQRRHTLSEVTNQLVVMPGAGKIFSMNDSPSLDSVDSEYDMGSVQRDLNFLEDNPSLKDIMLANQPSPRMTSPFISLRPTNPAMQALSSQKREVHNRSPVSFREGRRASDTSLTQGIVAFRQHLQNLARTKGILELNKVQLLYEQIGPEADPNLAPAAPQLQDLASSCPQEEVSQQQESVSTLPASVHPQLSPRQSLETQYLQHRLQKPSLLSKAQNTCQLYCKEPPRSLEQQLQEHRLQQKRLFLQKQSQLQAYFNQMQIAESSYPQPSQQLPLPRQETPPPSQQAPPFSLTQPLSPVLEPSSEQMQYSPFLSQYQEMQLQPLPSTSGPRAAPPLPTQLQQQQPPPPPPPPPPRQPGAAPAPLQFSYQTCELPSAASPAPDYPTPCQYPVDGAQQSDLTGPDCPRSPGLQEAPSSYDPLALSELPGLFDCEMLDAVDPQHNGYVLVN
Sequence of Serine/threonine-protein kinase MARK2 (Homo sapiens) (Q7KZI7 whole entry, the tested form may be a part): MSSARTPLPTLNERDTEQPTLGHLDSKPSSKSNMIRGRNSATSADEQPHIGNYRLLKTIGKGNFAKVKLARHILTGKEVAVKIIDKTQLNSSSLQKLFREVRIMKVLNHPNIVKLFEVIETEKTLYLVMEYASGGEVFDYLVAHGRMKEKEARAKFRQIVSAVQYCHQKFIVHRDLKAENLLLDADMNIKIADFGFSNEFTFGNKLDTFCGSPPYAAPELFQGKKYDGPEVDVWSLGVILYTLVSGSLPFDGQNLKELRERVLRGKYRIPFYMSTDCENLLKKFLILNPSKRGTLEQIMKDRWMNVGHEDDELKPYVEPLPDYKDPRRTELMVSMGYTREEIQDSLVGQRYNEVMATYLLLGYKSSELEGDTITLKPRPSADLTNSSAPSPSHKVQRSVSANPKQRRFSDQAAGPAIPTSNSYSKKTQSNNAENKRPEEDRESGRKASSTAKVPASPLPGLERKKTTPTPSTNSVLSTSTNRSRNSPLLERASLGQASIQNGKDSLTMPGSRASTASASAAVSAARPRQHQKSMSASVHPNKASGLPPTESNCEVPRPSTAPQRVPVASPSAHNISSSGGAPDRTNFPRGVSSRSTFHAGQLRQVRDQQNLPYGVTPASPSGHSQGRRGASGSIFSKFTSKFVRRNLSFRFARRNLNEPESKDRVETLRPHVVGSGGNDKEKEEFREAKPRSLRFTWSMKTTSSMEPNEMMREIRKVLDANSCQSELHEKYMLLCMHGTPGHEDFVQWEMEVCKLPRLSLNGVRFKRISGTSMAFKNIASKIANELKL
Sequence of Serine/threonine-protein kinase pim-1 (Homo sapiens) (P11309 whole entry, looked up): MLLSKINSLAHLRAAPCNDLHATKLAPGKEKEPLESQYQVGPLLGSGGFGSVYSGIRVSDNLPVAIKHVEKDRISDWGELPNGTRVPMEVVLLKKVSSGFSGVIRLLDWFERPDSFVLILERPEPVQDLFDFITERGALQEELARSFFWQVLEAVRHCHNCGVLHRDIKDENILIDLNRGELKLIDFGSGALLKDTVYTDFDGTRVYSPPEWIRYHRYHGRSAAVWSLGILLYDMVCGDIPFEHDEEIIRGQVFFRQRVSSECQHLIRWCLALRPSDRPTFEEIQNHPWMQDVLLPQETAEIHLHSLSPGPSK
Sequence of Serine/threonine-protein kinase SIK1 (Homo sapiens) (P57059 whole entry): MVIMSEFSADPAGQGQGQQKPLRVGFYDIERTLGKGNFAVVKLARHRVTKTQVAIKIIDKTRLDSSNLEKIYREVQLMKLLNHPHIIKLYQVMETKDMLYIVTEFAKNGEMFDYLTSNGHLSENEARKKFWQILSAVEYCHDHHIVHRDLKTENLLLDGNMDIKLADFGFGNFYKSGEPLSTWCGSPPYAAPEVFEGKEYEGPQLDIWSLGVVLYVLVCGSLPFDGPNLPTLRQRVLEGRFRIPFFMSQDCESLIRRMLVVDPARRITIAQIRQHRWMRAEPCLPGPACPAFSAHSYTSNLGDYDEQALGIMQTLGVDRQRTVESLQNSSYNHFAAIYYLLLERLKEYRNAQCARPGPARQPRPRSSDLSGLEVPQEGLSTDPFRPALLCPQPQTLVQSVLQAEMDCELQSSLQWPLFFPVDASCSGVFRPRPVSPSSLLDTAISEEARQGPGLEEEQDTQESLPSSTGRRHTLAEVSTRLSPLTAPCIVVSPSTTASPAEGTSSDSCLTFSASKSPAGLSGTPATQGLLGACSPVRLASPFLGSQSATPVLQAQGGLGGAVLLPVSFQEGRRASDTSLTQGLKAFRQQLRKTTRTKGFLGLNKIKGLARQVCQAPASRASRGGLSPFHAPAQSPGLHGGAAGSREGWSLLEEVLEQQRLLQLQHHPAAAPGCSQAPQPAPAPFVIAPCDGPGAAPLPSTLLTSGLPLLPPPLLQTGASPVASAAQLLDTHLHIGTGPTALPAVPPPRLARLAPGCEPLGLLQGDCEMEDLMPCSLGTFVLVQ
Sequence of Phosphorylase b kinase gamma catalytic chain, skeletal muscle/heart isoform (Homo sapiens) (Q16816 whole entry, looked up, canonical isoform): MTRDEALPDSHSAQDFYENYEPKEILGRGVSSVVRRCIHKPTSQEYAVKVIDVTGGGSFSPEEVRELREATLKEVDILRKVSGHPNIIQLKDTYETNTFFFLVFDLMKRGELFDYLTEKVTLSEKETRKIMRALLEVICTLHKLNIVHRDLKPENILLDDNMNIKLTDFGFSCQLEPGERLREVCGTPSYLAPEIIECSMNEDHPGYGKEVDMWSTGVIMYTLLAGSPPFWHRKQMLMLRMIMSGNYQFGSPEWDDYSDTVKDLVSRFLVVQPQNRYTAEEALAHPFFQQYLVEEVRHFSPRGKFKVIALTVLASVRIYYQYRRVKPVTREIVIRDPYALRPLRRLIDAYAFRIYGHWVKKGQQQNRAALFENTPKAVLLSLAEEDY

| SMILES | inhibition [1] [%] | inhibition [2] [%] | inhibition [3] [%] | inhibition [4] [%] | inhibition [5] [%] | inhibition [6] [%] | inhibition [7] [%] | inhibition [8] [%] | inhibition [9] [%] | inhibition [10] [%] | inhibition [11] [%] | inhibition [12] [%] | inhibition [13] [%] | inhibition [14] [%] | inhibition [15] [%] | inhibition [16] [%] | inhibition [17] [%] | inhibition [18] [%] | inhibition [19] [%] | inhibition [20] [%] |
| --- | --- | --- | --- | --- | --- | --- | --- | --- | --- | --- | --- | --- | --- | --- | --- | --- | --- | --- | --- | --- |
| Cc1ccc2c(-c3ccnc(Nc4ccc5c(c4)OCCO5)n3)c(-c3ccc(C(F)(F)F)cc3)nn2n1 | 2.02 | 1.16 | 1.48 | 3.21 | 1.99 | 1.58 | 1.14 | -0.32 | 0.3 | 0.44 | 1.63 | 0.32 | 0.77 | 0.37 | 0.83 | 0.02 | -0.13 | 10.8 | 0.48 | 0.84 |
| CCS(=O)(=O)c1ccc(OC)c(Nc2ncc(-c3cccc(OC)c3)o2)c1 | 1.4 | 0.21 | -1.97 | 1.03 | 18.3 | 2.69 | -0.05 | 1.53 | 2.93 | 0.07 | 0.96 | -0.8 | -0.55 | 0.94 | -0.22 | 6.26 | 28.6 | 8.33 | 31.2 | 0.69 |
| COc1cccc(-n2ncc3c(N/N=C/c4ccc(C)cc4)ncnc32)c1 | 6.23 | -0.93 | 0.57 | 2.43 | 10 | 5.73 | 5.98 | 1.21 | 3.51 | -0.44 | 0.75 | 2.2 | 8.3 | 1.88 | 2.22 | 7.95 | 12.6 | 8.99 | 14.7 | 2.64 |
| Cc1cc(Cl)cc2c1NC(=O)C2=NNc1ccc(S(N)(=O)=O)cc1 | -0.15 | 0.48 | 1.94 | 3.63 | 6.02 | 2.58 | 5.19 | 0.03 | 1.28 | -0.12 | 0.51 | 0.42 | 2.98 | 1.54 | 2.85 | 1.46 | 4.61 | 5.46 | -2.05 | 1.17 |
| ON=C1CCc2cc(-c3nc(C4CCNCC4)[nH]c3-c3ccncc3)ccc21 | 2.57 | 0.03 | -0.46 | 0 | 1.5 | 0.29 | -2.23 | 1 | 0.9 | 0.25 | 2.02 | -0.74 | -1.33 | -0.32 | -1.28 | -0.24 | 0.92 | -6.05 | 3.25 | 0.4 |
| COC(=O)c1ccc2c(c1)C(=Cc1cc(Br)c(O)c(Br)c1)C(=O)N2 | 4.91 | -1.3 | -0.51 | 0.67 | 7.49 | 4.41 | 3.92 | 8.81 | 50.9 | 10.7 | 53.2 | 18.4 | 64.3 | 0.85 | 2.43 | 8.54 | 14.4 | 3.66 | 9.93 | 1.23 |
| Cc1cc(-c2ccccn2)cc(C)c1/C=C/c1cncc(-c2nn[nH]n2)c1 | 4.96 | -0.97 | -1.06 | 3.51 | 7 | 1.5 | 5.59 | 1.73 | 2.55 | 0.01 | -0.15 | 1.13 | 3.53 | 1.22 | 1.42 | 18.9 | 74.7 | 5.34 | 21.5 | 3.59 |
| NS(=O)(=O)c1ccc(Nc2cc(-c3cccc(O)c3)n[nH]2)cc1 | 6.24 | 0.14 | -1.99 | 3.73 | 12.8 | 6.63 | 6.34 | -0.06 | 1.3 | 0.62 | 1.32 | -2.75 | -0.87 | 1.59 | 1.7 | 6.53 | 13.8 | 6.19 | 16.4 | 4.83 |
| COc1cc2ncnc(Nc3ccc4c(cnn4Cc4ccccc4)c3)c2cc1OC | 3.96 | 0.55 | -0.09 | 3.79 | 8.41 | 2.67 | 2.41 | 0.14 | 1.19 | 0.05 | 2.31 | -0.75 | 1.06 | 0.57 | 0.85 | 4.47 | 5.69 | 4.37 | 3.7 | 0.22 |
| Cc1ccc(O)cc1Nc1ccnc2ccc(S(C)(=O)=O)cc12 | 1.93 | -0.05 | 4.61 | 6.2 | 10 | 5.57 | 7.16 | 0.95 | 1.4 | 0.23 | 0.8 | 0.69 | 1.04 | 2.48 | 2.77 | 47.2 | 89.6 | 15.8 | 52.6 | 2.4 |
| N#Cc1c(NC(=O)c2ccccc2F)sc2c1CCCC2 | 3.45 | 1.88 | 1.22 | 1.23 | 2.36 | -2.2 | -2.57 | 0.9 | 2.11 | 0.14 | 0.56 | 0.44 | 2.71 | -0.42 | -0.7 | 0.64 | 2.74 | -2.07 | -0.94 | -1.61 |
